Measured values published in PubChem BioAssay (EPA / NIEHS).
Values joined by “and” are separate entries in the source; they are usually repeats but may differ in a detail not shown here. Equal values may be shown once. Records with an inconclusive call do not appear. More than one record can exist for a structure, and the calls need not agree. Active and inactive are the calls of the source. The calls were made as follows, unless noted: active = hit-call score of the fitted dose curve at least 0.9, where 1 is the maximum; inactive = score below 0.9.

Columns and labels:
[1] = CCTE_Shafer_MEA_dev_active_electrodes_number: CCTE's Neural Network Formation Assay for Number of Active Electrodes, Shafer Lab (AID 2284040; active = hit-call score of the fitted dose curve at least 0.9, where 1 is the maximum;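 as to AC50: potency for loss of active electrodes versus DMSO so lower counts are hits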)
Method in brief: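 Counts electrodes per well firing at least 5 spikes/min, recorded on days 5, 7, 9 and 12 in rat cortical cultures dosed continuously from plating (treatment refreshed DIV 5, 9). Value is the area under the curve over recordings, fitted downward relative to DMSO.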

[2] = CCTE_Shafer_MEA_dev_burst_rate: CCTE's Neural Network Formation Assay for Burst Rate, Shafer Lab (AID 2284042);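 as to AC50: potency for loss of burst rate below DMSO control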
Method in brief: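 Developmental network assay measuring how 12-day exposure of rat cortical neuron cultures alters bursting on extracellular MEA recordings. Values are AUC of well-mean burst rate across four recording days, relative to DMSO vehicle.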

[3] = CCTE_Shafer_MEA_dev_bursting_electrodes_number: CCTE's Neural Network Formation Assay for Number of Bursting Electrodes, Shafer Lab (AID 2284043; active = hit-call score of the fitted dose curve at least 0.9, where 1 is the maximum;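 as to AC50: potency is for loss of bursting electrodes relative to DMSO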)
Method in brief: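 Rat cortical primary neurons, 48-well MEA, 16 electrodes/well; dosing DIV 0–12, re-dosed with full media change DIV 5, 9. Recordings DIV 5/7/9/12, AxIS adaptive spike detector; bursting electrode = ≥1 burst/2 min. AUC across days; loss of signal vs DMSO.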

[4] = CCTE_Shafer_MEA_dev_per_burst_interspike_interval: CCTE's Neural Network Formation Assay for Burst Interspike Interval, Shafer Lab (AID 2284044);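 also: mean spike spacing inside bursts as AUC over recordings on days 5 7 9 12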;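 as to AC50: potency for a decrease of within-burst interspike interval below DMSO level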
Method in brief: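 Developmental network-formation MEA in primary rat cortical cultures with exposure spanning days 0–12. Within-burst ISI is averaged per well and integrated across recording days by area under the curve, with DMSO as negative control baseline.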

[5] = CCTE_Shafer_MEA_dev_burst_duration_mean: CCTE's Neural Network Formation Assay for Mean Burst Duration, Shafer Lab (AID 2284045);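 as to AC50: curve fitted for loss meaning shorter burst duration than DMSO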
Method in brief: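 Rat cortical cultures, 1.5 x 10^5 cells/well with laminin drop; continuous dosing days 0–12, media plus treatment refreshed DIV 5, 9. AxIS adaptive spike detection; mean single-electrode burst duration, AUC over four recordings, negative direction vs DMSO.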

[6] = CCTE_Shafer_MEA_dev_interburst_interval_mean: CCTE's Neural Network Formation Assay for Mean Interburst Interval, Shafer Lab (AID 2284046);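 also: well-mean interburst interval of bursting electrodes as AUC over four recording days; curve fitted for decrease in interburst interval relative to DMSO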
Method in brief: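 Network formation assay in primary rat cortical cultures, exposed from DIV 0 to 12. Mean interburst interval per well, integrated as AUC over four recordings.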

[7] = CCTE_Shafer_MEA_dev_inter_network_spike_interval_mean: CCTE's Neural Network Formation Assay for Mean Inter-network Spike Interval, Shafer Lab (AID 2284047);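 as to AC50: potency for a decrease in mean inter-network spike interval below DMSO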
Method in brief: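 Compound was given at plating to primary rat cortical neurons and renewed with full medium changes on DIV 5 and 9. Extracellular activity was recorded on days 5, 7, 9, 12; AUC values were fitted for loss relative to DMSO control.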

[8] = CCTE_Shafer_MEA_dev_network_spike_number: CCTE's Neural Network Formation Assay for Number of Network Spikes, Shafer Lab (AID 2284048);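 also: synchronized bursts across electrodes counted on days 5 7 9 12 and integrated as AUC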;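 as to AC50: fit as a loss of signal meaning fewer network spikes than DMSO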
Method in brief: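 Rat cortical primary cultures on 48-well MEA (16 electrodes/well); continuous exposure DIV 0–12, full medium and treatment exchange DIV 5, 9. Readout: network spike count, AxIS adaptive detection, recordings DIV 5/7/9/12 collapsed to AUC; loss-of-signal fit, DMSO baseline.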

[9] = CCTE_Shafer_MEA_dev_network_spike_peak: CCTE's Neural Network Formation Assay for Mean Number of Electrodes in Network Spike, Shafer Lab (AID 2284049);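 as to AC50: fitted for loss of signal meaning fewer electrodes in network spikes than DMSO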
Method in brief: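 Network-spike peak electrode count from recordings on days 5, 7, 9 and 12 was combined as trapezoidal area under the curve. Rat cortical cultures were treated continuously from plating, with compound renewed at each feed (DIV 5, 9); fits versus DMSO.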

[10] = target: Estrogen receptor (Homo sapiens) (UniProt P03372); experiment: CCTE_Deisenroth_AIME_384WELL_LUC_Shift: CCTE's 384-well Estrogen Receptor Transactivation Assay with AIME metabolic competence data shift (ERTA luciferase; difference in metabolism positive and negative), Deisenroth Lab (AID 2284041);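 also: shift is response with S9 minus without S9 so positive means metabolism raised ER signal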
Method in brief: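 Chemicals (0.002–200 uM, 10 points) pre-incubated 2 h with alginate-encapsulated induced male Sprague Dawley rat liver S9 or S9-free, then medium applied 24 h to VM7Luc4E2 cells; luciferase. Endpoint is per-concentration difference, S9-positive minus negative.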

Measured: AC50

Estrogen receptor (Homo sapiens), sequence (P03372 whole entry, looked up): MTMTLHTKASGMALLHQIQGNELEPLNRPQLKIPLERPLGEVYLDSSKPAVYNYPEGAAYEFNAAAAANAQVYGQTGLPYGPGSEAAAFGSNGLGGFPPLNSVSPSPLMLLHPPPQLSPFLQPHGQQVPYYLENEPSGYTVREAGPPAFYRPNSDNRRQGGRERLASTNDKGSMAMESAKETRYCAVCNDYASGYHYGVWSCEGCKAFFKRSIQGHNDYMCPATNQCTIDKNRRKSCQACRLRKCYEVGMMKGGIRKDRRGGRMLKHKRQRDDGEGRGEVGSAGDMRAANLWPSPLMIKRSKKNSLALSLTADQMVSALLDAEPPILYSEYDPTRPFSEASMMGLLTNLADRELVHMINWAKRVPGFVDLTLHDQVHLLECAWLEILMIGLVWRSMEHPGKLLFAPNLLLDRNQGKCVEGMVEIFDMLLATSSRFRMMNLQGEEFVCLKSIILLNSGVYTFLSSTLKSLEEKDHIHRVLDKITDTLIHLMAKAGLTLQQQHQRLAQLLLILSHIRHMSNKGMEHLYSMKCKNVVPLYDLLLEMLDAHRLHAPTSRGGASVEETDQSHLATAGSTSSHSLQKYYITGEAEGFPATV

OCCOCCO
active: [7] 24.5 µM
not listed: [10]
inactive: all other assays above

[O-][Cl+]O
active: [5] 15 µM
not listed: [3]
inactive: all other assays above

CC(C)(O)c1cnn2c(-c3ccc(F)c(-c4c(F)cccc4C#N)c3)cnc2n1
active: [1] 5.55 µM | [3] 1.98 µM | [9] 1.98 µM
not listed: [10]
inactive: all other assays above

COP(=S)(OC)SCN1C(=O)c2ccccc2C1=O
inactive: [2] | [4] | [5] | [6] | [7] | [8]
active: [1] 61.1 µM and 51.5 µM | [2] 61.3 µM | [3] 32.6 µM and 51.5 µM | [4] 11.2 µM | [9] 37.6 µM and 51.5 µM

O=C(Oc1ccc(Br)cc1)N1CCN2CCC1CC2
inactive: [10]

CN(C)[C@@H]1C(=O)C(C(N)=O)=C(O)[C@@]2(O)C(=O)C3=C(O)c4c(O)cccc4[C@@](C)(O)[C@H]3C[C@@H]12
not listed: [10]
inactive: all other assays above

O=C(Nc1ccccc1)c1ccccc1I
active: [10] 6.87 µM

CCCCCCCCn1sccc1=O
active: [10] 14 µM

CC(C)(C)C(O)(CCc1ccc(Cl)cc1)Cn1cncn1 (centres undefined)
active: [1] 5.02 µM | [3] 5.5 µM | [8] 801 nM | [9] 15 µM
not listed: [10]
inactive: all other assays above

CNC(=O)Oc1cccc2c1OC(C)(C)C2
active: [1] 17 µM and 49.6 µM | [10] 45.4 µM | [3] 15 µM and 76.8 µM | [9] 10 µM and 49.6 µM
inactive: all other assays above

CCNS(=O)(=O)C(F)(F)C(F)(F)C(F)(F)C(F)(F)C(F)(F)C(F)(F)C(F)(F)C(F)(F)F
active: [1] 7.41 µM and 2.98 µM | [3] 15 µM and 2.98 µM | [8] 2980 nM | [9] 5.46 µM and 1.92 µM
inactive: [2] | [4] | [5] | [6] | [7] | [8]

OCCCBr
inactive: [10]

Cc1ccc([N+](=O)[O-])cc1
inactive: [10]

Clc1ccc(C(c2ccc(Cl)cc2)C(Cl)(Cl)Cl)cc1
inactive: [5] | [7]
active: [1] 4.02 µM and 7.34 µM | [2] 7.69 µM and 6.09 µM | [3] 3.96 µM and 6.35 µM | [4] 7.74 µM and 9.33 µM | [6] 7.67 µM and 9 µM | [8] 2.58 µM and 2.86 µM | [9] 3.55 µM and 6.68 µM

CCCCOC(=O)c1ccccc1C(=O)OCc1ccccc1
active: [1] 22.7 µM | [3] 50.5 µM | [9] 15.2 µM
not listed: [10]
inactive: all other assays above
